A selection: hits, their analogues and other compounds. The true share with any hit is near 7.3%.
FMDV antiviral – foot and mouth disease virus antiviral activity; hit rate 1.2% among 410,000; AID 1159524; Potency, µM (top dose mostly 57.9 µM), usual class: inhibitors; FMDV antiviral cell-based qHTS; calls by dose curve; tested in HEK293T cells; also: read-out not given here; nearly all actives have a fitted effect of over 45% in size
HCMV antiviral – inhibitors of human cytomegalovirus; HFF cells, HCMV-luciferase reporter, 72 h; active compounds read low; AID 1259415; hit rate 4.5% among 410,000; activity change, negative = inhibition, % at 57.5 µM; in the data active = activity change below about -60%; inconclusive = no clear call, values can overlap the other calls; inactive = above about -39%
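Cell-based, HFFs, 1000 cells/well, 16 h 37C; cpds in DMSO + HCMV-luc, MOI 1 PFU/cell; 72 h 37C; OneGlo luminescence after 5 min RT; norm. to buffer vs Salinomycin 10uM.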
AmpC inh no detg – AmpC beta-lactamase inhibition without detergent; P00811; AmpC nitrocefin hydrolysis, absorbance 480 nm, 0.0001% Triton; Potency, µM (highest dose often 57.1 µM), most hits filed as inhibitors; hit rate 0.52% among 330,000; AID 485341; also: nearly all actives have a fitted effect of over 20% in size
Target sequence (P00811 whole entry, looked up): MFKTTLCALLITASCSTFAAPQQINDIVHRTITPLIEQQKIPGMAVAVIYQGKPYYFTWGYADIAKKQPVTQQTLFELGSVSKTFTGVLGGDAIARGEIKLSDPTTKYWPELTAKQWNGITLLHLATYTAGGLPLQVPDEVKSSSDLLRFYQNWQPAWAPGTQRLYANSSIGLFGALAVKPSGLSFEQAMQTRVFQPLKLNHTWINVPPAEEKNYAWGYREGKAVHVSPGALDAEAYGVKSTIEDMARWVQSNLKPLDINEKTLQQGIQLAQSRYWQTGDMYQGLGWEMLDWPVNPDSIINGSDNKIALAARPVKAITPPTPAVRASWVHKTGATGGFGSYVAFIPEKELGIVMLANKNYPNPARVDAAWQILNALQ
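20 mM phosphate pH 7.0 + 0.01% (detergent screen) or 0.0001% Triton X-100; 5.3 nM AmpC reagent; cpd preinc 15 min RT; nitrocefin (800 uM stock) to start; A480 q20 s × 4 min; Activity was normalised to no-enzyme and no-compound control wells.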
AmpC inh detg – inhibitors of E. coli AmpC beta-lactamase with detergent; AmpC hydrolysis of nitrocefin, absorbance 480 nm, 0.01% Triton; Potency, µM (doses to about 114 µM), most hits filed as inhibitors; P00811; hit rate 0.041% among 370,000; AID 485294; also: nearly all actives have a fitted effect of over 25% in size
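20 mM phosphate pH 7.0 + 0.01% (detergent screen) or 0.0001% Triton X-100; 5.3 nM AmpC reagent; cpd preinc 15 min RT; nitrocefin (800 uM stock) to start; A480 q20 s × 4 min; Activity was normalised to no-enzyme and no-compound control wells.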
HCV inh – HCV inhibition; Huh7.5.1 HCVcc-Cre infection, luciferase reporter, 44 h; hit rate 3.4% among 340,000; AID 651820; Potency, µM (highest dose often 41.8 µM), hits mostly inhibitors
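1,000 cells/well; 4 h culture; + compound; + HCVcc-Cre (~0.5 moi); 44 h; luciferase substrate, RT 15 min; read 15 sec.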
Large screens that a line does not name were inactive. Unless noted, calls follow the shape of the dose curve; as a rule, active = well fitted curve in the direction sought with a large enough effect; inconclusive = small, poorly fitted or top-dose-only effect, or another doubt; inactive = no such curve, though single readings can be large; an effect the other way counts as inactive or inconclusive.

CCOc1cc(/C=N/NC(N)=S)cc(Br)c1OCc1ccccc1C	HCV inh 11µM (no result: HCMV antiviral)
COc1ccc(-c2cn3c(C)c(C(=O)Nc4cccc(C)n4)sc3n2)cc1	HCMV antiviral inconclusive, HCV inh inconclusive
Cc1ccccc1NC(=O)CSc1nc2ncc(Cl)cc2[nH]1	AmpC inh detg inconclusive
CCn1c(SCc2ccc(F)cc2Cl)nnc1-c1nonc1NC(C)=O	none (no result: AmpC inh no detg, HCV inh)
COc1ccc(N2CC(C)(C)C[C@H]2/C=C/C(=O)OC(C)(C)C)cc1	none (no result: FMDV antiviral, AmpC inh no detg, AmpC inh detg, HCV inh)
Oc1ccc(-c2csc(-c3ccccc3)n2)cc1O	AmpC inh no detg inconclusive, HCV inh 4.5µM
O=C(Nc1ccnn1C1CCN(C(=O)c2ccccc2C(F)(F)F)CC1)C1CC1	HCMV antiviral -78
CCCn1c(=O)c(C(=O)NCCc2ccccc2)c(O)c2ccccc21	none
FC(F)(F)c1ccc(CN2C[C@@H]3C(c4ccc(Cl)nc4)C4(c5cccnc5)CC3(C4)[C@H]2c2ccccc2)cc1 (stereo partly specified)	FMDV antiviral inconclusive, HCMV antiviral -67
COc1ccc(OC)c(CNC(=O)CSc2c3c(nc4cc(Cl)ccc24)CCCC3)c1	FMDV antiviral inconclusive, HCMV antiviral -60 (no result: AmpC inh no detg, HCV inh)
Cc1nc(C)n(CC(=O)N2CCOc3ccc(CN4CCN(C)C[C@@H]4c4ccccc4)cc3C2)n1	none (no result: HCMV antiviral, AmpC inh no detg, AmpC inh detg, HCV inh)
NC(=O)N=Nc1c(O)[nH]c2ccc([N+](=O)[O-])cc12	none
O=C(Nc1nc(-c2ccc3ccccc3c2)cs1)c1ccc(N2C(=O)CCC2=O)cc1	FMDV antiviral inconclusive, HCMV antiviral -71
Cc1cc(C)n2nc(SC(C)C(=O)Nc3ccccc3F)nc2n1 (stereo unspecified)	none (no result: AmpC inh detg)
Cc1nnsc1C(=O)NC1CCCc2c1cnn2-c1cc(F)cc(F)c1 (stereo unspecified)	none (no result: HCV inh)
S=C(NN=C1CCCCC1=NNC(=S)N1CCOCC1)N1CCOCC1	none (no result: FMDV antiviral, AmpC inh no detg, AmpC inh detg, HCV inh)
O=C(O)CCc1ccc(-c2cccs2)n1CC1CCCO1 (stereo unspecified)	none
COc1ccc(/C(C)=N/NC(=O)c2ccccc2OCc2ccccc2)c(OC)c1	none
O=[N+]([O-])c1ccc(O)c(C(C#Cc2ccccc2)N2CCOCC2)c1 (stereo unspecified)	AmpC inh no detg 8.9µM
Cc1nnsc1C(=O)NC1CCCc2c1cnn2-c1ccc(F)cc1F (stereo unspecified)	FMDV antiviral inconclusive, HCMV antiviral -92, HCV inh inconclusive
COc1ccc(-c2nn3c(-c4ccccc4C)nnc3c3ccccc23)cc1	none (no result: AmpC inh no detg, HCV inh)
COCN(C#N)c1nc(N(C)C)nc(N(C)C)n1	HCV inh inconclusive
Nn1c(SCC(=O)Nc2ccc3c(c2)OCO3)nnc1-c1cccc(Cl)c1	none
Nn1cc(-c2ccccc2)nc1SCC(=O)Nc1ccc2c(c1)OCO2	HCMV antiviral -100
CCN1C(=O)C(CC(=O)Nc2ccc(OC)cc2)N(CCCN2CCN(c3ccc(OC)cc3)CC2)C1=S (stereo unspecified)	AmpC inh detg inconclusive, HCV inh 11.2µM
Cc1cc(=O)n(Cc2ccccc2)c2ccccc12	HCMV antiviral inconclusive
O=C(Nc1ccc2c(c1)oc1ccccc12)C1CC1	HCV inh 10µM
COCCN1CC(CNC(=O)c2cc(COc3ccccc3SC)on2)CC1=O (stereo unspecified)	none
Fc1ccc(C2=NOC(c3nnc(-c4ccccc4)o3)C2)cc1 (stereo unspecified)	HCMV antiviral -65.3
CN(Cc1ccccc1)C(=O)c1ccc(NC(=O)Cc2ccc(NC(=O)C3CCCN(S(=O)(=O)c4cccc([N+](=O)[O-])c4)C3)cc2)cc1 (stereo unspecified)	HCV inh 13µM (no result: AmpC inh no detg, AmpC inh detg)
CCOC(=O)C(C)Oc1cccc2c(=O)n(CC(=O)Nc3cccc(OC)c3)ccc12 (stereo unspecified)	AmpC inh no detg 7.1µM, AmpC inh detg inconclusive
C#CCOc1ccccc1/C=N/NC(=O)c1ccccc1OCc1ccccc1	FMDV antiviral 18µM, HCMV antiviral inconclusive, AmpC inh no detg 20µM, HCV inh inconclusive
COc1ccc(C(=O)NCCCC2CCCC2)cc1OC1CCN(C(C)C)CC1	none (no result: AmpC inh no detg, AmpC inh detg, HCV inh)
COC(=O)c1c(-c2ccc(Br)cc2)csc1NC(=O)Cc1ccc(OC)c(OC)c1	FMDV antiviral inconclusive, HCMV antiviral inconclusive, HCV inh inconclusive
Nc1cc2c(cc1[N+](=O)[O-])-c1ccccc1C2=NO	HCMV antiviral -68, HCV inh inconclusive (no result: AmpC inh no detg, AmpC inh detg)
CC(=O)Nc1cc2c(cc1[N+](=O)[O-])-c1ccccc1C2=NO	none (no result: AmpC inh no detg, AmpC inh detg)
O=C(CCl)NCCCN(C(=O)C(Cl)Cl)c1ccc([N+](=O)[O-])cc1	HCMV antiviral -103, AmpC inh detg inconclusive, HCV inh inconclusive
Cc1cc(NC(=O)CSc2nc(C3CCCCC3)nc3ccccc23)no1	FMDV antiviral inconclusive, HCMV antiviral -76
CNC(=S)N/N=C/c1cc(Br)c(OCc2ccncc2)c(OC)c1	none
COc1ccccc1OCCn1cc(/C=N/NC(=O)c2ccncc2)c2ccccc21	FMDV antiviral inconclusive
COc1ccc(-c2cc(C(F)(F)F)n3nc(C(=O)NCCCN4CCOCC4)cc3n2)cc1	HCV inh 11µM
Cc1cc(C)c2nc(N(CCCN(C)C)C(=O)c3ccc4c(c3)OCCO4)sc2c1	HCMV antiviral inconclusive, HCV inh 11µM
CN(C)CCCN(C(=O)C1=COCCO1)c1nc2ccc(Br)cc2s1	HCV inh 13µM
CC1CCC2C(=O)N(c3ccc(Cc4ccncc4)cc3)C(=O)C2C1 (stereo unspecified)	FMDV antiviral inconclusive, HCMV antiviral -75, HCV inh inconclusive
COc1ccc(CNC(=O)C2CCN(C(=O)c3csc(Nc4ccc(C)cc4)n3)CC2)cc1	FMDV antiviral 25µM, HCV inh 11µM
COc1ccc(N(CC(=O)N2CCN(c3cc(C)ccc3C)CC2)S(=O)(=O)c2c(C)noc2C)cc1	FMDV antiviral inconclusive, HCV inh inconclusive
CCCC(=O)NC(NC(=S)Nc1ccc(N=Nc2ccccc2)cc1)C(Cl)(Cl)Cl (stereo unspecified)	FMDV antiviral inconclusive, HCMV antiviral -70, HCV inh 10µM
CC(=O)Nc1ccc(C(=O)N2CCCC(n3cc(C(=O)NCC(C)C)nn3)C2)cc1 (stereo unspecified)	none (no result: HCMV antiviral, AmpC inh no detg, AmpC inh detg, HCV inh)
O=C1CC(c2ccc(Cl)cc2)c2cc3c(cc2N1)OCCO3 (stereo unspecified)	HCMV antiviral inconclusive (no result: AmpC inh no detg, HCV inh)
Cc1cccc(CNC(=O)c2cnn(-c3ncc(C)c(-c4ccc(F)cc4)n3)c2C)n1	none (no result: HCMV antiviral, AmpC inh no detg, AmpC inh detg, HCV inh)
Cc1c(C(=O)Nc2ccc3c(c2)OCO3)sc2nc(-c3ccccc3)cn12	AmpC inh detg inconclusive, HCV inh 4µM
CCOC(=O)c1c(NC(C)=O)sc2c(OCCN(CC)CC)c(Br)ccc12	HCMV antiviral inconclusive, HCV inh 13µM
Cc1ccc(N(CC(=O)N2CCN(c3ccc(Cl)cc3)CC2)S(=O)(=O)c2c(C)nn(C)c2C)cc1	none (no result: AmpC inh no detg, HCV inh)
